# According to PubChem BioAssay (NCATS):
# Unmarked numbers belong to inactive results. Results filed as inconclusive are left out. Calls of active or inactive are those of the source. Unless noted, calls follow the shape of the dose curve; as a rule, active = well fitted curve in the direction sought with a large enough effect; inconclusive = small, poorly fitted or top-dose-only effect, or another doubt; inactive = no such curve, though single readings can be large; an effect the other way counts as inactive or inconclusive.
# Target: Muscarinic acetylcholine receptor M1 (Rattus norvegicus) (UniProt P08482)
# Sequence (P08482 whole entry, looked up): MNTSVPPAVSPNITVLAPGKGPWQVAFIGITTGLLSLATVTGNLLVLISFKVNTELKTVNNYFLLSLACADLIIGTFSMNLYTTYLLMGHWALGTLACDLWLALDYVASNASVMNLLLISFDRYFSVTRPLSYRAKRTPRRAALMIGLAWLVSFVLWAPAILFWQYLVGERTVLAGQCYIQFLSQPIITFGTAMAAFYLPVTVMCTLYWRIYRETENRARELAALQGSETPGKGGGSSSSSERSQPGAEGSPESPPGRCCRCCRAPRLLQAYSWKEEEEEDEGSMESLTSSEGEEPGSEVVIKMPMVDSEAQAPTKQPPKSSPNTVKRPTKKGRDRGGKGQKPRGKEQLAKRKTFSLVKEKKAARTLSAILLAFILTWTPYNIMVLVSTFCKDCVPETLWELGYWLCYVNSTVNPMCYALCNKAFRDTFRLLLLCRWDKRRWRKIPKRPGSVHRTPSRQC
# Assay: qHTS Assay for Antagonists of Acetylcholine Muscarinic M1 Receptor: Kinetic Measurement of Intracellular Calcium Response (AID 943); also: nearly all actives have a fitted effect of over 75% in size
# Conditions: M1-expressing cells, kinetic intracellular calcium fluorescence; series mostly up to 35.3 µM; activity change, negative = inhibition: at the top concentration
# How it was run: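 CHO cells expressing rat M1 receptor, Fluo-4 loaded, preincubated 10 min with compound, then stimulated with EC80 carbachol (100 nM final). Kinetic calcium fluorescence over 4 min; response taken as peak over basal signal.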
row,Compound,"activity change, negative = inhibition [%]"
1,CC1=C(/C=C/C(C)=C/C=C/C(C)=C/C(=O)Nc2ccc(O)cc2)C(C)(C)CCC1,-39.3
2,COCCCCC(=NOCCN)c1ccc(C(F)(F)F)cc1,-37.5
3,C[N+](C)(C)CC(=O)O,-27.1
4,CC(=O)c1ccc(S(=O)(=O)NC(=O)NC2CCCCC2)cc1,-23
5,CC(=O)N[C@@H](CS)C(=O)O,12.3
6,CCN(CC)C(=O)c1ccc(O)c(OC)c1,-23.9

# Target: Muscarinic acetylcholine receptor M1 (Rattus norvegicus) (UniProt P08482)
# Assay: qHTS Assay for Antagonists of Acetylcholine Muscarinic M1 Receptor: Measurement of IP-One Response (AID 944); also: nearly all actives have a fitted effect of over 75% in size
# Conditions: CHO-M1 cells, IP-One HTRF, antagonist mode; series mostly up to 46.1 µM; activity change, negative = inhibition: at the top concentration
# How it was run: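 CHO cells stably expressing rat M1, pretreated 10 min with compound, then stimulated 30 min with carbachol at EC80 (200 nM) in LiCl-containing buffer pH 7.4; IP1 accumulation read by HTRF competition (665/620 nm).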
row,Compound,"activity change, negative = inhibition [%]"
1,CC1=C(/C=C/C(C)=C/C=C/C(C)=C/C(=O)Nc2ccc(O)cc2)C(C)(C)CCC1,-35.6
2,Clc1ccc(Cn2c(CN3CCCC3)nc3ccccc32)cc1,-42.2
3,COCCCCC(=NOCCN)c1ccc(C(F)(F)F)cc1,-43.3
4,COc1cccc(-c2cc(=O)c3ccccc3o2)c1N,-36.7
5,C[N+](C)(C)CC(=O)O,-28.4
6,CCN(CC)C(=O)c1ccc(O)c(OC)c1,-37.1

# Target: Pyruvate kinase (Leishmania mexicana) (UniProt Q27686)
# Sequence (Q27686 2-499 E452W): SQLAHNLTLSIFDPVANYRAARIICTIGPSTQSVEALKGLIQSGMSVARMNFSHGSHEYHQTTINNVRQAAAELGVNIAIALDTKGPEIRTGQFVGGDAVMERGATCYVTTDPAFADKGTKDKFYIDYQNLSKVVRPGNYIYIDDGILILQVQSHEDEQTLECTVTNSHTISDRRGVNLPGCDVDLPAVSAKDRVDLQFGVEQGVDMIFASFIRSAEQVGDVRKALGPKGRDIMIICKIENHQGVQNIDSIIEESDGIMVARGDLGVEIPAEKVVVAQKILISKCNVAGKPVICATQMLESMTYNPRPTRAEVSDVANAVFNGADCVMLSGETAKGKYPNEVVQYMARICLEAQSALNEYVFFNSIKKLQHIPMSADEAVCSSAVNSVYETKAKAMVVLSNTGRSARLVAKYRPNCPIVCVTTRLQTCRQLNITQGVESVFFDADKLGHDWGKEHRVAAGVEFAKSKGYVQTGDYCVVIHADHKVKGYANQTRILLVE
# Assay: qHTS Validation Assay for Inhibitors of Leishmania Mexicana Pyruvate Kinase (AID 945); also: potency is read from the fitted curve at half-maximal effect;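 as to activity change, negative = inhibition: 0% = DMSO only neutral control wells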
# Conditions: purified L. mexicana pyruvate kinase, enzyme activity, E451W mutant enzyme; series mostly up to 57.5 µM; activity change, negative = inhibition: at the top concentration
# How it was run: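 Eight-point qHTS titrations in triplicate, data normalized to DMSO neutral control. Reaction: 0.2 nM LmPYK E451W mutant, 0.5 mM PEP, 0.1 mM ADP, 7 mM MgCl2, pH 7.2, one hour at room temperature; luminescent ATP detection.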
Compound,"activity change, negative = inhibition [%]",Potency
CC1=C(/C=C/C(C)=C/C=C/C(C)=C/C(=O)Nc2ccc(O)cc2)C(C)(C)CCC1,-1.51,–
CC1(C)CCC2=C(O1)c1ccccc1C(=O)C2=O,-13.6,–
Clc1ccc(Cn2c(CN3CCCC3)nc3ccccc32)cc1,-11,–
CC(C)(C)c1ccc(C(O)CCCN2CCC(C(O)(c3ccccc3)c3ccccc3)CC2)cc1 (centres undefined),1.83,–
NC(N)=Nc1nc(CSCC/C(N)=N/S(N)(=O)=O)cs1,5.35,–
COc1ccc(Cc2nccc3cc(OC)c(OC)cc23)cc1OC,-19.7,–
COCCCCC(=NOCCN)c1ccc(C(F)(F)F)cc1,4.01,–
COc1cccc(-c2cc(=O)c3ccccc3o2)c1N,–,12.6 µM (active)
C[N+](C)(C)CC(=O)O,2.58,–
CC(=O)c1ccc(S(=O)(=O)NC(=O)NC2CCCCC2)cc1,4.8,–
CC(=O)N[C@@H](CS)C(=O)O,7.39,–
CCN1CCC[C@H]1CNC(=O)c1cc(S(N)(=O)=O)ccc1OC,-13.8,–
CCN(CC)C(=O)c1ccc(O)c(OC)c1,6.72,–

# Test system: not listed separately
# Assay: MultiTox-Fluor Cytotoxicity Assay - LYMP1-001 - Dead Cells (AID 946); also: potency is read from the fitted curve at half-maximal effect
# Conditions: LYMP1-001 lymphoblastoid cells, dead-cell protease fluorescence; series mostly up to 92.2 µM; cytotoxicity (dead cells): at the top concentration
# How it was run: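 Cytotoxicity as increased dead-cell protease fluorescence (bis-AAF-R110, 485/520 nm), read 60 min after MultiTox-Fluor reagent. Human lymphoblastoid line exposed 16 h; Hill-fitted AC50, with DMSO as 0% and 15 uM tetraoctylammonium bromide as 100%.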
Compound,Potency,cytotoxicity (dead cells) [%]
CC1=C(/C=C/C(C)=C/C=C/C(C)=C/C(=O)Nc2ccc(O)cc2)C(C)(C)CCC1,79.4 µM (active),–
O=C(O)Cc1cccc2ccccc12,–,10.3
O=C(O)c1cc(O)c2c(c1)C(=O)c1cccc(O)c1C2=O,–,-23.2
O=c1[nH]cnc2c1ncn2[C@H]1CC[C@@H](CO)O1,–,-4.78
O=c1c(O)c(-c2ccc(O)cc2)oc2cc(O)cc(O)c12,–,11.5
CC(=O)c1ccc(S(=O)(=O)NC(=O)NC2CCCCC2)cc1,–,1.87

# Test system: not listed separately
# Assay: MultiTox-Fluor Cytotoxicity Assay - LYMP1-001 - Live Cells (AID 947);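 also: 0% = DMSO only and full inhibition = tetraoctylammonium bromide control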
# Conditions: LYMP1-001 lymphoblastoid cells, live-cell protease fluorescence viability; series mostly up to 92.2 µM; activity change, negative = cytotoxicity: at the top concentration
row,Compound,"activity change, negative = cytotoxicity [%]"
1,O=C(O)Cc1cccc2ccccc12,2.88
2,O=C(O)c1cc(O)c2c(c1)C(=O)c1cccc(O)c1C2=O,-24.9
3,CC(=O)O[C@]1(C(C)=O)CC[C@H]2[C@@H]3C=C(Cl)C4=CC(=O)[C@@H]5C[C@@H]5[C@]4(C)[C@H]3CC[C@@]21C,-8.3
4,O=c1[nH]cnc2c1ncn2[C@H]1CC[C@@H](CO)O1,-7.66
5,O=c1c(O)c(-c2ccc(O)cc2)oc2cc(O)cc(O)c12,-1.82
6,CC(=O)c1ccc(S(=O)(=O)NC(=O)NC2CCCCC2)cc1,9.71

# Test system: not listed separately
# Assay: Cell Viability - LYMP1-002 - Assay at 16 hr (AID 948); also: potency is read from the fitted curve at half-maximal effect;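 as to activity change, negative = cytotoxicity: 0% = DMSO alone and full effect = 92 µM tetraoctylammonium bromide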
# Conditions: LYMP1-002 lymphoblastoid cell viability; series mostly up to 92.2 µM; activity change, negative = cytotoxicity: at the top concentration
# How it was run: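 LYMP1-002 human lymphoblastoid cells, 2500/well; 5 hr 37 C; cpd 16 hr 37 C; CellTiter-Glo 30 min RT; luminescence (ATP). Concentration-response, Hill-fit AC50. Pos ctrl tetraoctylammonium bromide.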
Compound,Potency,"activity change, negative = cytotoxicity [%]"
CC1=C(/C=C/C(C)=C/C=C/C(C)=C/C(=O)Nc2ccc(O)cc2)C(C)(C)CCC1,50.1 µM (active),–
O=C(O)Cc1cccc2ccccc12,–,-1.72
O=C(O)c1cc(O)c2c(c1)C(=O)c1cccc(O)c1C2=O,–,-9.61
CC(=O)O[C@]1(C(C)=O)CC[C@H]2[C@@H]3C=C(Cl)C4=CC(=O)[C@@H]5C[C@@H]5[C@]4(C)[C@H]3CC[C@@]21C,–,-9.94
O=c1[nH]cnc2c1ncn2[C@H]1CC[C@@H](CO)O1,–,3.31
O=c1c(O)c(-c2ccc(O)cc2)oc2cc(O)cc(O)c12,–,0.151
CC(=O)c1ccc(S(=O)(=O)NC(=O)NC2CCCCC2)cc1,–,-3.28

# Target: Pyruvate kinase PKM (Homo sapiens) (UniProt P14618)
# Sequence (P14618 whole entry, looked up): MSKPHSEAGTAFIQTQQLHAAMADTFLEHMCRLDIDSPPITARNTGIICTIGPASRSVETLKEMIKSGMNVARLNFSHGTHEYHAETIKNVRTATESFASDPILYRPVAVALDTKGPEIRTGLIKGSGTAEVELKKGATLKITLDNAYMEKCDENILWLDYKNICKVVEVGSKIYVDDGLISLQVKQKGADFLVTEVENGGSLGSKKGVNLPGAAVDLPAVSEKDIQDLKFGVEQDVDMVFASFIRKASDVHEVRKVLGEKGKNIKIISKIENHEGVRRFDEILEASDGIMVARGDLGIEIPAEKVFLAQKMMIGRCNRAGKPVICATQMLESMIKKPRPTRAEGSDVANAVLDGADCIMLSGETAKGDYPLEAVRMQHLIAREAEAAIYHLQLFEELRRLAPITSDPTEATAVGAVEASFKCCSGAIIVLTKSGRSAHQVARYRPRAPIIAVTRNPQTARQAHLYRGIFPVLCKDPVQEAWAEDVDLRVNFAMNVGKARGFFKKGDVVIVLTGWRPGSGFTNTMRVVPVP
# Assay: qHTS Assay for Activators of Human Muscle Pyruvate Kinase (AID 954; active = well fitted curve in the direction sought with a large enough effect, not every such curve was filed as active;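 also: 0% = uninhibited enzyme and -100% = no enzyme or full thiadiazolimine inhibition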)
# Conditions: purified human muscle pyruvate kinase, luciferase-coupled luminescence, 1 h; series mostly up to 57.5 µM; activity change, negative = inhibition: at the top concentration
# How it was run: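 Human PKM2 activity is measured as ATP generation, detected by luciferase-coupled luminescence. The enzyme (0.1 nM) acts on 0.5 mM PEP and 0.1 mM ADP for 1 h at ambient temperature; data are normalized to uninhibited and full-inhibition wells.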
row,Compound,"activity change, negative = inhibition [%]"
1,CC1=C(/C=C/C(C)=C/C=C/C(C)=C/C(=O)Nc2ccc(O)cc2)C(C)(C)CCC1,-18.9
2,CC1(C)CCC2=C(O1)c1ccccc1C(=O)C2=O,-21.9
3,Clc1ccc(Cn2c(CN3CCCC3)nc3ccccc32)cc1,-22.6
4,CC(C)(C)c1ccc(C(O)CCCN2CCC(C(O)(c3ccccc3)c3ccccc3)CC2)cc1 (centres undefined),-7.07
5,NC(N)=Nc1nc(CSCC/C(N)=N/S(N)(=O)=O)cs1,-10.3
6,COc1ccc(Cc2nccc3cc(OC)c(OC)cc23)cc1OC,-25.9
7,COCCCCC(=NOCCN)c1ccc(C(F)(F)F)cc1,-5.24
8,COc1cccc(-c2cc(=O)c3ccccc3o2)c1N,-75.6
9,C[N+](C)(C)CC(=O)O,-10.3
10,CC(=O)c1ccc(S(=O)(=O)NC(=O)NC2CCCCC2)cc1,5.83
11,CC(=O)N[C@@H](CS)C(=O)O,-7.11
12,CCN1CCC[C@H]1CNC(=O)c1cc(S(N)(=O)=O)ccc1OC,-13.6
13,CCN(CC)C(=O)c1ccc(O)c(OC)c1,-3.79

# Test system: not listed separately
# Assay: MultiTox-Fluor Cytotoxicity Assay - LYMP1-002 - Live Cells (AID 955);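 also: cells exposed to compound for 16 hours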; also: potency is read from the fitted curve at half-maximal effect; as to viability change, negative = cytotoxic: % is scaled to controls: 0 for no effect and ±100 for the full control effect
# Conditions: LYMP1-002 lymphoblastoid live-cell protease fluorescence viability; series mostly up to 46.1 µM; viability change, negative = cytotoxic: at the top concentration
# How it was run: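 Human lymphoblastoid LYMP1-002 cells, 2500/well, treated 16 h at 37 C in complete medium. Live-cell protease activity via GF-AFC fluorescence (Ex/Em 405/510) after 60 min reagent incubation; AC50 from Hill fits.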
Compound,Potency,"viability change, negative = cytotoxic [%]"
CC1=C(/C=C/C(C)=C/C=C/C(C)=C/C(=O)Nc2ccc(O)cc2)C(C)(C)CCC1,25.1 µM (active),–
O=C(O)Cc1cccc2ccccc12,–,2.97
O=C(O)c1cc(O)c2c(c1)C(=O)c1cccc(O)c1C2=O,–,-6.54
CC(=O)O[C@]1(C(C)=O)CC[C@H]2[C@@H]3C=C(Cl)C4=CC(=O)[C@@H]5C[C@@H]5[C@]4(C)[C@H]3CC[C@@]21C,–,-11.2
O=c1[nH]cnc2c1ncn2[C@H]1CC[C@@H](CO)O1,–,-2.83
O=c1c(O)c(-c2ccc(O)cc2)oc2cc(O)cc(O)c12,–,-10.2
CC(=O)c1ccc(S(=O)(=O)NC(=O)NC2CCCCC2)cc1,–,1.91
